Consider nine compounds from PubChem BioAssay (NCI).

Compounds without any hit were thinned out: in the full panel of roughly 79,000, 15% have a hit. A number with no mark means an inactive call. Active and inactive are the calls of the source. No stated cut-off is given here; in the data, active means growth inhibition above about 70%; inactive means the rest.

The nature of assay [1]: NCI Yeast Anticancer Drug Screen. Data for the rad50 strain (AID 155).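 Further: 0% = growth of vehicle-only cultures of the same strain.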 The note with it: S. cerevisiae rad50 strain growth inhibition, stronger effect = higher value. The procedure, abridged: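 Inhibition values express reduced yeast growth in compound-treated cultures relative to vehicle-treated controls.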
A short description of assay [2]: NCI Yeast Anticancer Drug Screen. Data for the mec2-1 strain (AID 157). The note with it: S. cerevisiae mec2-1 strain, stronger effect = higher value. The procedure, abridged: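 Vehicle-treated cultures served as reference for growth inhibition of compound-exposed mec2-1 yeast.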
Assay [3] in a line: NCI Yeast Anticancer Drug Screen. Data for the sgs1 mgt1 strain (AID 161).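 Further: 0% = growth of cultures given vehicle only.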 The note with it: S. cerevisiae sgs1 mgt1 strain, stronger effect = higher value. An outline of the steps:
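Test agents were incubated with a DNA-repair-mutant yeast strain. Growth was then read and compared against vehicle-treated controls.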

Assay [4] in a line: NCI Yeast Anticancer Drug Screen. Data for the cln2 rad14 strain (AID 165).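 Further: 0% = growth equal to vehicle treated cultures.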 The note with it: S. cerevisiae cln2 rad14 strain, stronger effect = higher value. The procedure, abridged: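 Each compound was tested on cln2 rad14 yeast. Inhibition of growth was calculated against vehicle-exposed controls.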
Assay [5] is described as follows: NCI Yeast Anticancer Drug Screen. Data for the bub3 strain (AID 167). The note with it: S. cerevisiae bub3 mutant strain, stronger effect = higher value. The procedure, abridged:
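Steps: expose the mutant yeast strain to compound; grow alongside vehicle-treated cultures; measure growth; express inhibition against the vehicle cultures.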

A short description of assay [6]: NCI Yeast Anticancer Drug Screen. Data for the mlh1 rad18 strain (AID 175). The note with it: S. cerevisiae mlh1 rad18 strain growth inhibition, stronger effect = higher value. An outline of the steps:
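Vehicle-treated cultures served as the reference for growth inhibition in a yeast strain carrying DNA damage repair alterations exposed to each compound.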

[7] abbreviates: at 5.0 µM (retest, dose inferred, filed as 0.5).
The mark [8] stands for this setting: at 50.0 µM (retest, dose inferred, filed as 5.0).

As for `CCCCCCNC(=O)CI`, the growth inhibition in assay [1] (setting [7]) was -3%; in assay [1] (setting [8]), 88% (active); in assay [1] (at 50.0 µM), 42.7%; in assay [2] (setting [7]), -2%; in assay [2] (setting [8]) it was 91% (active); in assay [2] (at 50.0 µM), 75.2% (active). Besides, the growth inhibition was -5% in assay [3] (setting [7]); 87% (active) in assay [3] (setting [8]); 16.7% in assay [3] (at 50.0 µM); -1% in assay [4] (setting [7]); 46% in assay [4] (setting [8]); -17.4% in assay [4] (at 50.0 µM). Also, the growth inhibition in assay [5] (setting [7]) is 5%; in assay [5] (setting [8]), 84% (active); in assay [5] (at 50.0 µM), 59.2%; in assay [6] (setting [7]), -3%; in assay [6] (setting [8]), 93% (active); in assay [6] (at 50.0 µM), 50.4%.

With `CN1C(=O)CC[C@@]2(C)C1=CC[C@H]1[C@@H]3CC[C@H](O)[C@@]3(C)CC[C@@H]12`, the growth inhibition was 7% in assay [1] (setting [7]); 64% in assay [1] (setting [8]); -9.15% in assay [1] (at 50.0 µM); 0% in assay [2] (setting [7]); 43% in assay [2] (setting [8]); 14.9% in assay [2] (at 50.0 µM). Also, the growth inhibition in assay [3] (setting [7]) is 12%; in assay [3] (setting [8]), 79% (active); in assay [3] (at 50.0 µM), 55%; in assay [4] (setting [7]) it was 13%; in assay [4] (setting [8]), 40%; in assay [4] (at 50.0 µM), -3.4%. The growth inhibition in assay [5] (setting [7]) was 3%; in assay [5] (setting [8]), 63%; in assay [5] (at 50.0 µM), 62.1%; in assay [6] (setting [7]) it was 6%; in assay [6] (setting [8]) it was 52%; in assay [6] (at 50.0 µM), 15.1%.

`CCC(C)N1CN(c2ccccc2)C2(CCN(CC3COc4ccccc4O3)CC2)C1=O` (configuration not stated): the growth inhibition in assay [1] (setting [7]) is 1%; in assay [1] (setting [8]) it was -7%; in assay [1] (at 50.0 µM), -5.3%; in assay [2] (setting [7]), -5%; in assay [2] (setting [8]), 1%; in assay [2] (at 50.0 µM), 4.4%. For the same compound, the growth inhibition in assay [3] (setting [7]) is 18%; in assay [3] (setting [8]), 9%; in assay [3] (at 50.0 µM) it was 18.2%; in assay [4] (setting [7]), 11%; in assay [4] (setting [8]) it was 13%; in assay [4] (at 50.0 µM), 8.65%. The growth inhibition in assay [5] (setting [7]) was 9%; in assay [5] (setting [8]) it was 32%; in assay [5] (at 50.0 µM), 66.7%; in assay [6] (setting [7]) it was -26%; in assay [6] (setting [8]) it was 6%; in assay [6] (at 50.0 µM), 12.6%.

Turning to `N#CC(=C=N)N=C(F)C(C#N)=C(C#N)C#N`, the growth inhibition in assay [1] (setting [7]) is -1%; in assay [1] (setting [8]), 68%; in assay [1] (at 50.0 µM), 87% (active); in assay [2] (setting [7]), -2%; in assay [2] (setting [8]) it was 88% (active); in assay [2] (at 50.0 µM), 82.6% (active). Further, the growth inhibition in assay [3] (setting [7]) is 13%; in assay [3] (setting [8]), 86% (active); in assay [3] (at 50.0 µM), 73.2% (active); in assay [4] (setting [7]), 7%; in assay [4] (setting [8]), 94% (active); in assay [4] (at 50.0 µM), 90.3% (active). Further, the growth inhibition is 6% in assay [5] (setting [7]); 77% (active) in assay [5] (setting [8]); 86.8% (active) in assay [5] (at 50.0 µM); 25% in assay [6] (setting [7]); 93% (active) in assay [6] (setting [8]); 94.8% (active) in assay [6] (at 50.0 µM).

As to `N#CC(C#N)=Cc1ccc2c(c1)OC(Cl)O2` (configuration not stated), the growth inhibition in assay [1] (setting [7]) was 25%; in assay [1] (setting [8]), 46%; in assay [1] (at 50.0 µM) it was 59.6%; in assay [2] (setting [7]), 26%; in assay [2] (setting [8]) it was 27%; in assay [2] (at 50.0 µM) it was 49.2%. Moreover, the growth inhibition is 15% in assay [3] (setting [7]); 33% in assay [3] (setting [8]); 57.5% in assay [3] (at 50.0 µM); 15% in assay [4] (setting [7]); 18% in assay [4] (setting [8]); 55.5% in assay [4] (at 50.0 µM). Moreover, the growth inhibition in assay [5] (setting [7]) is -11%; in assay [5] (setting [8]), 16%; in assay [5] (at 50.0 µM), 55.9%; in assay [6] (setting [7]) it was 35%; in assay [6] (setting [8]), 35%; in assay [6] (at 50.0 µM) it was 66.5%.

As to `CC1(C)CCC(C)(C)c2cc(Cl)c(O)cc21`, the growth inhibition is 4% in assay [1] (setting [7]); 1% in assay [1] (setting [8]); 97.8% (active) in assay [1] (at 50.0 µM); 4% in assay [2] (setting [7]); 2% in assay [2] (setting [8]); 99.2% (active) in assay [2] (at 50.0 µM). The growth inhibition in assay [3] (setting [7]) was 4%; in assay [3] (setting [8]) it was 2%; in assay [3] (at 50.0 µM), 52.5%; in assay [4] (setting [7]), 5%; in assay [4] (setting [8]), 4%; in assay [4] (at 50.0 µM), 96.6% (active). Further, the growth inhibition in assay [5] (setting [7]) was 3%; in assay [5] (setting [8]) it was 9%; in assay [5] (at 50.0 µM), 98.8% (active); in assay [6] (setting [7]), -1%; in assay [6] (setting [8]), -4%; in assay [6] (at 50.0 µM), 97.2% (active).

`CC(Br)CN1CCOCC1` (configuration not stated): the growth inhibition is 91% (active) in assay [1] (setting [7]); 97% (active) in assay [1] (setting [8]); 94.2% (active) in assay [1] (at 50.0 µM); 25% in assay [2] (setting [7]); 98% (active) in assay [2] (setting [8]); 96.8% (active) in assay [2] (at 50.0 µM). The growth inhibition in assay [3] (setting [7]) was 58%; in assay [3] (setting [8]), 94% (active); in assay [3] (at 50.0 µM) it was 67.7%; in assay [4] (setting [7]), 14%; in assay [4] (setting [8]), 66%; in assay [4] (at 50.0 µM) it was 12.8%. Further, the growth inhibition in assay [5] (setting [7]) was -10%; in assay [5] (setting [8]), 36%; in assay [5] (at 50.0 µM), 2.6%; in assay [6] (setting [7]) it was 66%; in assay [6] (setting [8]), 97% (active); in assay [6] (at 50.0 µM), 96.2% (active).

Regarding `CC(C(=O)C1CCCCC1)[n+]1ccccc1` (configuration not stated), the growth inhibition was 1% in assay [1] (setting [7]); -2% in assay [1] (setting [8]); -1.2% in assay [1] (at 50.0 µM); 1% in assay [2] (setting [7]); 1% in assay [2] (setting [8]); 1.3% in assay [2] (at 50.0 µM). The growth inhibition in assay [3] (setting [7]) is 0%; in assay [3] (setting [8]), -2%; in assay [3] (at 50.0 µM) it was -2.3%; in assay [4] (setting [7]) it was 9%; in assay [4] (setting [8]), -2%; in assay [4] (at 50.0 µM), 48.5%. Also, the growth inhibition in assay [5] (setting [7]) was 3%; in assay [5] (setting [8]) it was 1%; in assay [5] (at 50.0 µM), 11.2%; in assay [6] (setting [7]), -4%; in assay [6] (setting [8]), -6%; in assay [6] (at 50.0 µM), -5.85%.

Turning to `O=C(c1ccccc1)c1c(CC(O)c2ccccn2)n(C(=O)c2ccccc2)c2ccccc12` (configuration not stated), the growth inhibition was 6% in assay [1] (setting [7]); 88% (active) in assay [1] (setting [8]); 77.5% (active) in assay [1] (at 50.0 µM); -8% in assay [2] (setting [7]); 75% (active) in assay [2] (setting [8]); 46.7% in assay [2] (at 50.0 µM). Further, the growth inhibition in assay [3] (setting [7]) was 5%; in assay [3] (setting [8]), 86% (active); in assay [3] (at 50.0 µM) it was 82.5% (active); in assay [4] (setting [7]) it was 12%; in assay [4] (setting [8]), 88% (active); in assay [4] (at 50.0 µM), 65.7%. In addition, the growth inhibition in assay [5] (setting [7]) is -10%; in assay [5] (setting [8]), 93% (active); in assay [5] (at 50.0 µM) it was 74.2% (active); in assay [6] (setting [7]), 2%; in assay [6] (setting [8]), 86% (active); in assay [6] (at 50.0 µM), 84% (active).
